High-throughput results (PubChem)
Measles CPE = protection of cells from measles virus; 1.5% of 140,000 active; protection (pct of control), % at 4 µM; AID 841; Measles virus-infected cells, CPE protection, absorbance; in the data active means protection mostly above about 24%, no sharp cut-off; inactive means mostly below about 26%
sEH inh = soluble epoxide hydrolase (human) inhibition | 0.34% of 91,000 active | inhibition, % at 2 µM | AID 707 | P34913 | recombinant human sEH enzymatic activity assay; in the data active means inhibition above about 80%
Target sequence (P34913 whole entry, looked up): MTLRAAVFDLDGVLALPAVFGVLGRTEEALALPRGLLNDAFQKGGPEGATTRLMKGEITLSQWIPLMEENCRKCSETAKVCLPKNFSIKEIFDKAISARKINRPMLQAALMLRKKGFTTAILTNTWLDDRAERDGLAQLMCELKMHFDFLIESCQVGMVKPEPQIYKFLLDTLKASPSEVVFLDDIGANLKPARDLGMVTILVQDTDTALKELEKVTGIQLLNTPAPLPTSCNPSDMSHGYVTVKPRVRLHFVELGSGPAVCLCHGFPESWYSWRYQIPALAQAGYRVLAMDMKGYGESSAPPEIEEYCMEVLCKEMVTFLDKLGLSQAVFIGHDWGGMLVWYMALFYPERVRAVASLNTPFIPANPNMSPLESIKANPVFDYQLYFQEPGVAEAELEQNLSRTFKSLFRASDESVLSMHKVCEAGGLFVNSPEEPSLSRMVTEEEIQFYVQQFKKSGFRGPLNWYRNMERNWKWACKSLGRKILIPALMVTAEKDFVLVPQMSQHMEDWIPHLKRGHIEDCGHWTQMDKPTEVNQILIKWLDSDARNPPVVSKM
sEH activator = activators of human soluble epoxide hydrolase. 0.04% of 91,000 active. activation, % at 2 µM. P34913. AID 717. purified human sEH enzymatic activity, activator screen; in the data active means activation above about 37%
sdo1 growth = compounds rescuing growth of sdo1-depleted yeast, bone marrow failure model | S. cerevisiae sdo1-depleted JHY4D growth rescue, OD600 30 h; stronger effect = higher value; pdr5 snq2 efflux-pump mutant strain | z-score at 10 µM | 0.21% of 140,000 active | AID 817;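 active means z-score above 3 at both the 24 hr and the 30 hr optical density reads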;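 further: z-score against mean and SD of all compound wells on the same plate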
Active calls of the source: *. Only some compounds are listed: those with a hit (about 1.9% of all), similar ones and a draw of the others.

CC(=O)CCN1CCOCC1 was read as Measles CPE 94*, sEH inh -12, sEH activator 8 and sdo1 growth -0.14.
`CC(=O)Nc1ccc(-c2csc(NC(=O)CCCc3cccs3)n2)cc1` gave Measles CPE 110* and sdo1 growth 0.2.
For CCn1c(C)nc2cc(-c3nnc(-c4c(-c5ccccc5)noc4C)o3)ccc21 the results were Measles CPE 50*, sEH inh -12, sEH activator 13 and sdo1 growth -2.4.
CCc1ccc(NC2=NC(C(=O)NC3CCCCC3)CC(=O)N2)cc1 (configuration not stated) was read as Measles CPE 56*, sEH inh 4, sEH activator -1 and sdo1 growth 1.1.
Cc1ccc(/C=C2\Oc3cc(OC(=O)N4CCOCC4)ccc3C2=O)cc1 was read as Measles CPE 11 and sdo1 growth 0.04.
For CC1CCN(C(=O)c2ccc(-n3cnnn3)cc2)CC1 the results were Measles CPE 40*, sEH inh -6, sEH activator 10 and sdo1 growth 0.72.
`CCCCOc1ccc(C2OC34CCCCC3C(C#N)(C#N)C2(C#N)C(=N)O4)cc1` (configuration not stated) gave Measles CPE 3, sEH inh -12, sEH activator 8 and sdo1 growth -0.28.
For O=C(Nc1nc(-c2cc(Cl)sc2Cl)cs1)c1ccccc1 the results were Measles CPE 22, sEH inh -8, sEH activator 12 and sdo1 growth -1.1.
For CCOc1ccccc1CNC(=O)c1cc2oc3ccccc3c2n1C the results were Measles CPE 77*, sEH inh 13, sEH activator -14 and sdo1 growth -1.5.
Screening CCOC(=O)Cn1c(=NC(=O)c2sc3ccccc3c2Cl)sc2cc(S(N)(=O)=O)ccc21 returned Measles CPE 2 and sdo1 growth 1.6.
O=C(OCC(=O)N1CCCC1)c1cncc(Br)c1 was read as Measles CPE 43*, sEH inh 8, sEH activator -5 and sdo1 growth 3.1.
Screening O=C(Nc1nnc(COc2ccccc2)s1)c1ccco1 returned Measles CPE 45*, sEH inh -10, sEH activator 8 and sdo1 growth -1.3.
COc1ccc(CCNC(=O)C2CC2)cc1OC was read as Measles CPE 46*, sEH inh 2, sEH activator -4 and sdo1 growth 0.11.
For O=C(O)CSc1c(-c2ccccc2)[nH]c2ccccc12 the results were Measles CPE 10 and sdo1 growth 0.45.
`O=C(Nc1cccc(S(=O)(=O)NCc2ccco2)c1)c1cc(-c2ccc(F)cc2)nc2ccccc12` gave Measles CPE 10 and sdo1 growth 0.37.
O=C(CSc1nnc(Nc2ccccc2F)s1)NCc1ccco1 was read as Measles CPE 8, sEH inh -1, sEH activator 0 and sdo1 growth -1.1.
For COc1cc(NC(=O)Cc2ccccc2)ccc1NC(=O)c1ccco1 the results were Measles CPE 64*, sEH inh 0, sEH activator 0 and sdo1 growth 0.92.
Screening Cc1nc(N)sc1C(=O)Nc1ccccc1 returned Measles CPE 35*, sEH inh -2, sEH activator 5 and sdo1 growth 0.45.
For CCCc1oc(C(=O)O)cc1CN1CCOCC1 the results were Measles CPE 34*, sEH inh 8, sEH activator -10 and sdo1 growth 0.12.
For CC1CCc2nc(N)c(C#N)c(-c3cccnc3)c2C1 (configuration not stated) the results were Measles CPE 76*, sEH inh 10, sEH activator -10 and sdo1 growth -0.43.
`O=S(=O)(c1ccc(-c2cn3ccccc3n2)cc1)N1CCOCC1` gave Measles CPE 63*, sEH inh -16, sEH activator 18 and sdo1 growth 0.36.
For O=c1cc(C(F)(F)C(F)F)oc2ccccc12 the results were Measles CPE 33, sEH inh -6, sEH activator 6 and sdo1 growth 0.73.
For COC(=O)c1cccc(NC(=O)CN2CCN(Cc3ccccc3)CC2)c1 the results were Measles CPE 12, sEH inh 12, sEH activator -10 and sdo1 growth 0.2.
For O=C(c1ccc(Br)o1)N1CCN(C/C=C/c2ccccc2)CC1 the results were Measles CPE 119*, sEH inh 14, sEH activator -11 and sdo1 growth 0.33.
For Cc1cccc2c(=O)cc(C)n(CC(=O)N3CCCCC3)c12 the results were Measles CPE 6, sEH inh 1, sEH activator 0 and sdo1 growth 0.47.
For CCOC(=O)c1c(C)n(C)c2ccc(OC)c(NC(=O)CCN3CCSCC3)c12 the results were Measles CPE 37*, sEH inh -2, sEH activator 3 and sdo1 growth 1.1.
For CCOCC(=O)Nc1cc([N+](=O)[O-])ccc1C the results were Measles CPE 10 and sdo1 growth 1.4.
`CC(=O)Nc1ccc(S(=O)(=O)N2CCCc3ccccc32)cc1` gave Measles CPE 9, sEH inh 2, sEH activator 1 and sdo1 growth -0.25.
For O=C(Nc1cccc(C(F)(F)F)c1)N1CCC(c2nc(-c3ccc(F)cc3)no2)CC1 the results were Measles CPE 10, sEH inh 93*, sEH activator -93 and sdo1 growth -1.9.
For COc1cccc(OC)c1C(=O)NN1CCCCC1 the results were Measles CPE 35*, sEH inh -8, sEH activator 8 and sdo1 growth 0.73.
O=S(=O)(Nc1ccc2c(c1)OCCO2)c1ccc(F)cc1 was read as Measles CPE 7, sEH inh 7, sEH activator -5 and sdo1 growth 0.46.
Screening Cc1ccc(N2CCN(C(=O)CNS(=O)(=O)c3ccc(Br)s3)CC2C)cc1 (configuration not stated) returned Measles CPE 13, sEH inh 6, sEH activator -4 and sdo1 growth -1.3.
`COc1ccc([N+](=O)[O-])cc1NC(=O)CSCc1ccccc1` gave Measles CPE 15 and sdo1 growth 0.06.
O=C(NCc1cccnc1)C1CCCCN1S(=O)(=O)c1ccc(F)cc1 (configuration not stated) was read as Measles CPE 19*, sEH inh -10, sEH activator 9 and sdo1 growth -0.01.
Screening COc1ccc(NC(=O)C(c2cc3c(cc2[N+](=O)[O-])OCO3)N2CCN(C=O)CC2)cc1 (configuration not stated) returned Measles CPE 23* and sdo1 growth -0.32.
Screening COc1ccc(CC(=O)N2CCN(c3ccccn3)CC2)cc1 returned Measles CPE 7, sEH inh -2, sEH activator 7 and sdo1 growth 0.01.
O=C(CN1CCCCC1)Nc1ccc(F)c(Cl)c1 was read as Measles CPE 56* and sdo1 growth 0.82.
Screening COc1ccc(/C=C/C(=O)NCCc2ccc(S(N)(=O)=O)cc2)cc1 returned Measles CPE 56* and sdo1 growth 0.5.
